Consider 8 molecules from PubChem BioAssay (NCI).

Common to all, as to experiment: NCI-60 one-dose screen, 48 h (100 = growth as untreated, 0 = no growth, -100 = all killed)
What all share (conditions): 10 µM unless noted

Assay [1] concerns NCI-H23 lung.
The subject of assay [2] is NCI-H226 lung.
Assay [3] deals with NCI-H322M lung.
For assay [4], the system named is HOP-62 NSCLC.
Assay [5] concerns NCI-H460 lung.
The test system of assay [6] is HOP-92 NSCLC.
Assay [7] deals with NCI-H522 lung.
Assay [8] relates to A549/ATCC NSCLC.
For assay [9], the system named is 786-0 renal.
For assay [10], the system named is COLO 205 colon.
Assay [11] concerns DU-145 prostate.
Assay [12] deals with K-562 leukemia.
In assay [13] the test system is MALME-3M melanoma.
Assay [14] relates to MDA-MB-231 breast.
Assay [15] concerns RXF 393 renal.
The subject of assay [16] is SF-268 CNS.
The test system of assay [17] is SF-295 CNS.
The subject of assay [18] is SF-539 CNS.
Assay [19] has as its system UACC-257 melanoma.
Assay [20] deals with M14 melanoma.

Structures are written as SMILES. This is part of a sample that, as a whole, favours compounds with a hit. Of some 83,000 tested, about 20% had one in any assay.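 Plates (96-well) were seeded with cells, treated with compound at one concentration, and incubated for 48 hours before percent growth was determined.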 Unmarked numbers belong to inactive results. Activity calls are given as the source filed them. The calls were made as follows: active = growth percent below 10; inactive = the rest.

Turning to `O=[N+]([O-])/C(=C\c1ccco1)c1ccccc1Cl`, the growth in [1] was 92.3%; in assay [2], 90.3%; in assay [3], 80.2%; in assay [4], 76.2%; in assay [5] it was 68.1%; in assay [6], 33.2%. Also, the growth in assay [7] was 23.2%; in assay [8] it was 62.3%; in [9] it was 9.35% (active); in [10], 82.8%; in [11], 86.1%; in assay [12], 67.9%. Further, the growth is 80.6% in assay [13]; 87.9% in [14]; 67.1% in assay [15]; 87% in assay [16]; 102% in assay [17]; 91.7% in assay [18]. The growth is 66.7% in [19] and 66.2% in assay [20].
On to `C/C(C=O)=C\c1ccc2c(c1)OCO2`, for which the growth is 102% in assay [1]; 85.2% in assay [2]; 135% in assay [3]; 108% in assay [4]; 118% in assay [5]; 104% in [6]. For the same molecule, the growth is 99.9% in assay [7]; 105% in [8]; 107% in assay [9]; 118% in [10]; 108% in [11]; 113% in assay [12]. Further, the growth was 127% in assay [13]; 121% in assay [14]; 98.3% in [15]; 110% in assay [16]; 104% in [17]; 106% in assay [18]. Moreover, the growth in assay [19] was 109%; in assay [20], 121%.
Regarding `COc1ccc2nc3ccccc3c(NCc3ccc(F)cc3)c2c1`, the growth in assay [1] was 14%; in [2], 30%; in [3], 22.6%; in assay [4] it was 28.2%; in assay [5], 5.47% (active); in [6] it was -11.3% (active). The growth in assay [7] was 18.2%; in [8] it was 19.7%; in [9], 6.83% (active); in assay [10] it was -54.4% (active); in assay [11], 16.5%; in assay [12], 1.95% (active). Also, the growth in assay [13] was -5.2% (active); in [14] it was 16.7%; in assay [15], -18.9% (active); in [16], 34.6%; in assay [17], 14.4%; in assay [18], 3.85% (active). In addition, the growth in assay [19] is -11.1% (active); in assay [20], 15.3%.
Take `COc1cc(C(=O)/C=C/c2ccc(N3CCN(C)CC3)cc2)cc(OC)c1OC`: the growth in [1] was 90%; in assay [2] it was 101%; in [3] it was 89.7%; in assay [4], 91.4%; in assay [5] it was 100%; in assay [6], 98.5%. Moreover, the growth in [7] was 77.7%; in assay [8], 101%; in assay [9], 106%; in [10], 91.3%; in [11] it was 104%; in [12] it was 2.23% (active). Moreover, the growth was 86.3% in assay [13]; 92% in assay [14]; 107% in assay [15]; 97.9% in assay [16]; 95.2% in assay [17]; 96.7% in assay [18]. Besides, the growth was 99.3% in assay [19] and 94.8% in [20].
As to `Brc1ccc(-c2cnc3nonc3n2)cc1`, the growth in assay [1] is 68%; in assay [2], 100%; in [3] it was 94%; in assay [4], 105%; in assay [5] it was 96.7%; in assay [6], 86.9%. Besides, the growth was 66% in [7]; 91.9% in [8]; 84.2% in assay [9]; 71.3% in assay [10]; 87.7% in [11]; 38.7% in assay [12]. Besides, the growth in assay [13] is 53.9%; in [14], 69.1%; in assay [15], 74.5%; in [16] it was 87.1%; in assay [17], 91.4%; in assay [18] it was 94.8%. The growth in [19] is 66.9%; in assay [20] it was 80.1%.
`O=C(OC[C@@H]1CO1)c1cccc2c(=O)c3ccccc3[nH]c12`: the growth was -58.5% (active) in [1]; -24.6% (active) in [2]; -13% (active) in assay [3]; -26% (active) in assay [4]; -21.8% (active) in [5]; -25.5% (active) in assay [6]. For the same molecule, the growth in [7] was -49.9% (active); in assay [8] it was -20% (active); in assay [9] it was -8.54% (active); in assay [10], -37.3% (active); in assay [11] it was -20.8% (active); in assay [12], 4.46% (active). Besides, the growth in assay [13] is -89.9% (active); in assay [14] it was -28.1% (active); in assay [15] it was -56.9% (active); in assay [16], -31.3% (active); in [17], -8.88% (active); in assay [18], -38.6% (active). The values for the growth in [19] and in assay [20] were -30.8% (active) and -65.8% (active), respectively.
Regarding `CCOC(=O)c1c2c(n3ccccc13)C(=O)c1ncccc1C2=O`, the growth in assay [1] was 4.7% (active); in assay [2] it was 9.64% (active); in assay [3], 11.4%; in [4], -11.7% (active); in assay [5], 1.12% (active); in [6], 28.4%. Moreover, the growth in [7] is -22.2% (active); in assay [8], 8.27% (active); in [9], 2.37% (active); in assay [10] it was 20.7%; in assay [11] it was 8.05% (active); in assay [12] it was 11.2%. Besides, the growth in assay [13] is 18.1%; in assay [14], 13.4%; in [15], 25%; in [16], 20%; in assay [17], 22.3%; in assay [18] it was -2.14% (active). For the same molecule, the growth in [19] was -3.95% (active); in assay [20], -37.6% (active).
For the molecule `C/C(=C(/c1ccc(Cl)cc1)c1ccc(OCCCN(C)C)cc1)c1ccc(Cl)cc1`, the growth is 91.2% in assay [1]; 108% in assay [2]; 85.9% in [3]; 115% in assay [4]; 72.7% in [5]; 74.4% in [6]. The growth is 99.7% in assay [7]; 68.1% in [8]; 86.8% in assay [9]; 48.9% in assay [10]; 95.5% in [11]; 16.9% in assay [12]. In addition, the growth in assay [13] was 96.4%; in assay [14], 99.2%; in [15] it was 77.6%; in [16] it was 88.5%; in assay [17], 110%; in [18], 99%. The growth in assay [19] is 103%; in assay [20], 91.5%.
